From PubChem BioAssay (NCI)
About 83,000 compounds went through this panel and 20% of them were active in at least one assay; those are over-represented in the sample as a whole.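 Negative percent growth values reflect cell death: -40 means 40% of the cells present at the start died, and -100 means all died.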 Values without a mark were called inactive. Activity calls are given as the source filed them. The calls were made as follows: active = growth percent below 10; inactive = the rest.

Each compound was assayed on MDA-MB-231 breast (assay: NCI-60 one-dose screen, 48 h (100 = growth as untreated, 0 = no growth, -100 = all killed)). Conditions: 10 µM unless noted.

Question: For CO[C@H]1CC(c2ccc[nH]2)=N[C@]12O[C@@H](C)C[C@@H]1CCCCCCCc3ccc([nH]3)[C@H]12, which growth is on record?
Answer: Its growth is 14.1%.

Question: Which growth does the source give for COc1ccc2c(O)cc3c(c2c1)[C@H](CCl)CN3C(=O)c1cc2cc(NC(=O)CCN3CCOCC3)ccc2[se]1 here?
Answer: Its growth is -58.4% (active).

Question: How did the growth turn out when O=c1c(/C=C/c2c(O)ccc3ccccc23)nnc2sc(-c3cccc([N+](=O)[O-])c3)nn12 was run?
Answer: Its growth is 30.8%.

Question: Which growth does the source give for CC1(C)CCC[C@]23C(=O)O[C@](O)(C(=O)C4=C[C@@](C)(/C=C/CCCc5ccc6ccc7cccc8ccc5c6c78)CC[C@@]42O)[C@@H]13 here?
Answer: The growth was -69.9% (active).

Question: CCOC(=O)CC1C(CNC(=O)NC)OC(n2cnc3c(NC(=O)Nc4ccccc4)ncnc32)C1O[Si](C)(C)C(C)(C)C (configuration not stated) was tested. Which growth did it give?
Answer: Its growth is 50.8%.

Question: How did the growth turn out when COc1ccc(-c2ccc(-c3ccc(C(=N)N)nc3)s2)cc1 was run?
Answer: Its growth is -79.8% (active).

Question: Which growth does the source give for COc1ccc(Cn2cc3c(c2)-c2oncc2CC3)cc1 here?
Answer: The growth was 70.5%.

Question: Which growth does the source give for O=[N+]([O-])c1ccc(Oc2cccc3c(Oc4ccc([N+](=O)[O-])cc4[N+](=O)[O-])cccc23)c([N+](=O)[O-])c1 here?
Answer: Its growth is 63.7%.

Question: For CCCCCN(CCCCC)CC(O)c1c(Cl)ccc2ccccc12 (configuration not stated), which growth is on record?
Answer: The growth was 39.7%.

Question: For Cn1cc(-c2csc(-c3cn(C)c4ccc(F)cc34)n2)c2cnccc21, which growth is on record?
Answer: Its growth is -33.1% (active).

Question: CNC1=C([N+](=O)[O-])C(c2ccc(OC)cc2)C(C#N)=C(c2ccc[nH]2)O1 (configuration not stated) was tested. Which growth did it give?
Answer: The growth was 104%.

Question: For Cc1cc(C(=O)Nc2cc(Nc3ncccc3-c3ncnc4nc[nH]c34)ccc2F)cc(C(C)(C)C#N)c1, which growth is on record?
Answer: The growth was 17%.
